# Results published in ChEMBL document CHEMBL1201862, “PubChem BioAssay data set” (2004).
# About 2,900 (6.9%) of roughly 42,000 sequences were called active. Cut-off read from the data, not from the text of the source: active = GI50 up to about 1.1 µM and inactive = higher. This excerpt belongs to a sample that is enriched for actives. Measured potencies and affinities stand elsewhere.
# System: T47D
row,Substance,GI50
1,"[Bis(aminomethyl)tetramethylenesilane]dichloropaltinum(II), CHEMBL2146205",5 µM
2,"[Bis(aminomethyl)pentamethylenesilane]dichloropaltinum(II), CHEMBL2146202",1.34 µM
3,"[Bis(aminomethyl)pentamethylenesilane]tetrachloropaltinum(IV), CHEMBL2146204",2.18 µM
4,"[Bis(aminomethyl)dimethylsilane]tetrachloroplatinum(IV), CHEMBL2146190",14.6 µM
5,"[Bis(aminomethyl)tetramethylenesilane]tetrachloropaltinum(IV), CHEMBL2146189",0.184 µM
6,"CISPLATIN, CHEMBL11359",14 µM
